# Sampled rows, rich in hits. Any-hit rate of the full collection: about 2.4%.
# M1 PAM – potentiates human M1 receptor response to acetylcholine; 360,000 compounds, 0.088% hits; CHO-K1 hM1, Fluo-8 calcium fluorescence, ACh EC20; 0% = ACh EC20, 100% = maximal ACh; P11229; activation, % at 3 µM; in the data active = activation above about 19%, passing the limit was not always enough
# Target sequence (P11229 whole entry, looked up): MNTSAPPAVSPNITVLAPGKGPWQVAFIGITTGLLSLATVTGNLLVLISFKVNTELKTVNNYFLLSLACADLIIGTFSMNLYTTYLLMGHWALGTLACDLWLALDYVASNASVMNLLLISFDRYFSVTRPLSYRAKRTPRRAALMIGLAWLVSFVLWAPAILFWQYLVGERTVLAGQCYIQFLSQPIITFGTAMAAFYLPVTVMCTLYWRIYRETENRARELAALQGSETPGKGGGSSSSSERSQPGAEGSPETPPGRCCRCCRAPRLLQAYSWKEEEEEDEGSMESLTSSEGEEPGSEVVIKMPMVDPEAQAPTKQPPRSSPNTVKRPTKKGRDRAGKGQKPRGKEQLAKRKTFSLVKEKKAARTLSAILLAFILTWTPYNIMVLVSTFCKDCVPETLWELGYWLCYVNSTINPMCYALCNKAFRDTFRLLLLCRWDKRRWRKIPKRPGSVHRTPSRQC
# M1 antag – blocks human M1 muscarinic receptor; 360,000 compounds, 1.3% hits; CHO-K1 hM1, Fluo-8 calcium fluorescence, ACh EC80 antagonist; inhibition, % at 3 µM;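 active = percent inhibition above its own plate's cutoff, namely the mean of that plate's compound wells plus 3 SD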;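 also: peak over basal fluorescence ratio during 140 s after agonist addition; 0% = ACh EC80 plus DMSO and 100% = DMSO alone without agonist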
# M1 ag – activates human CHRM1 receptor | activation, % at 3 µM | AID 588814 | P11229 | 360,000 compounds, 0.33% hits | CHO-K1 hM1, Fluo-8 calcium fluorescence, agonist mode; 0% DMSO, 100% acetylcholine EC100;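 active = activation above the run's mean compound activation plus 3 SD, cut at about 16% in these data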;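 also: peak over basal fluorescence ratio within a 140 s kinetic read after compound addition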
# CHO-K1 Ca PAM – counter-screen for M1 PAMs: effect in parental CHO-K1 cells; ATP EC20, Fluo-8 calcium fluorescence; 0% at ATP EC20, 100% at ATP max; activation, % at 3 µM; 360,000 compounds, 0.02% hits; AID 602247;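 active = activation above the run cutoff, the mean activation of all test compounds plus 3 SD, cut at about 40% in these data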;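 also: peak over basal fluorescence ratio in a 140 s read after ATP addition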
# CHO-K1 Ca ag – M1 agonist counterscreen hit in parental CHO-K1 cells | 360,000 compounds, 0.48% hits | Fluo-8 calcium fluorescence; scaled to maximal ATP response, vehicle zero | activation, % at 3 µM; in the data active = activation above about 15%;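 also: untransfected CHO-K1 host cells lacking M1 receptor as counterscreen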
# CHO-K1 Ca antag – nonselective inhibitor or artifact in parental CHO-K1 cells. inhibition, % at 3 µM. ATP-induced calcium, Fluo-8 fluorescence. 360,000 compounds, 0.6% hits. AID 602250;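 active = inhibition above a per-plate cutoff, the plate's mean sample inhibition plus 3 SD, cut at about 24% in these data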;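 also: 0% = DMSO plus EC80 ATP and 100% = DMSO alone without ATP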
# * = called active by the depositor.
SMILES,M1 PAM,M1 antag,M1 ag,CHO-K1 Ca PAM,CHO-K1 Ca ag,CHO-K1 Ca antag
O=C(c1cccc(Cl)c1)N1CCN(Cc2ccncc2)CC1,-1,4,-4,-9,0,25*
CC(OC(=O)/C(C#N)=C/c1ccc(N(C)C)cc1)C(=O)N(C)c1ccccc1 (stereo not drawn),-17,24,13,-17,16*,13
COc1cccc(C(=O)NC2CCCc3c2cnn3-c2ccc(C)c(C)c2)c1OC (stereo not drawn),-9,8,-5,-12,8,38*
NC(=S)Cc1nc(-c2ccccc2)cs1,-8,12,-2,-10,2,32*
Cc1cc(C(=O)NCCCN2CCN(C3CCCCC3)CC2)n(-c2ccccc2)n1,0,7,36*,8,-1,13
CC(CNCc1ccc2c(c1)OCO2)NCc1ccc2c(c1)OCO2 (stereo not drawn),-7,-4,-9,43*,2,-24
CCO[C@H]1OC(C(=O)NCc2ccccc2)=C[C@@H](c2ccc(C(F)(F)F)cc2)[C@@H]1CCCO,3,-3,-3,-3,1,4
CC(C)c1ccc(N(C(=O)CNC(=O)c2ccco2)C(C(=O)NC2CCCC2)c2cccnc2)cc1 (stereo not drawn),7,-5,-5,14,1,-14
CN1CCN(c2ccc(NC(=O)c3cccc(OCc4ccccc4)c3)cc2)CC1,-23,-17,-10,12,1,-4
COCCn1ccc2c(OCC(=O)NCCc3ccccc3)cccc2c1=O,-1,7,-4,-7,1,2
Cc1cccnc1NC(=O)CCc1c[nH]c2ccccc12,11,-2,2,-33,0,24*
CCn1cc(C(=O)NCCCN2CCC(C)CC2)c(=O)c2cc(S(=O)(=O)N(C)C3CCCCC3)ccc21,-16,38*,-6,-10,0,11
COc1cccc(C(=O)N2CCN(c3ccc(N4CCOCC4)nn3)CC2)c1,4,-14,-4,7,1,-4
CCc1cc2c(N=Nc3c(O)[nH]c4ccccc34)ncnc2s1,3,-7,-8,16,0,-4
Cc1ccc(S(=O)(=O)NNc2nc3ccccc3nc2C(F)(F)F)cc1,0,-5,50*,18,1,-9
CC1CCC(NC(=O)Cn2c(=O)oc3ccccc32)CC1 (stereo not drawn),11,-17,-1,-6,0,12
O=C1CC(=C(c2ccccc2)c2ccccc2)C(=O)N1CCCCN1CCN(c2cccc(Cl)c2)CC1,-8,39*,7,11,0,-2
Cc1cccc(C(=O)N(C(=O)c2cccc(C)c2)N(C)C)c1,9,-8,-6,2,-1,-3
CCN(c1ccc(NC(=O)COC(=O)C2CCN(c3ccc(C(F)(F)F)cn3)CC2)cc1)C(C)C,-20,35*,-8,-9,1,-15
O/N=C(/c1ccc(F)cc1)C1CC1c1c(F)cccc1Cl (stereo not drawn),1,-7,-8,3,0,-19
COc1ccc(C(=O)N/C(=C/c2cccnc2)C(=O)Nc2cccc(C(C)=O)c2)cc1OC,13,-20,0,-15,0,-13
Cc1cc(NC(=O)CSCC(=O)N(C)Cc2ccc(Cl)cc2Cl)no1,6,-10,-2,21,3,-12
COc1ccc(C(=O)NCCSCc2ccccc2C)cc1,3,3,-3,-8,0,30*
CN(C)S(=O)(=O)N1CCC(Oc2ccc(C(=O)N3C[C@@H]4CCC[C@H]3C4)cc2)CC1,5,-6,3,12,8,-12
c1ccc2c(C3OCC4(CCCCC4)CO3)cccc2c1,10,-19,0,1,-1,-1
SMILES,M1 PAM,M1 antag,M1 ag,CHO-K1 Ca PAM,CHO-K1 Ca ag,CHO-K1 Ca antag
Cc1cc(C)cc(N(CCC#N)C(=O)COC(=O)C2CCN(c3ccc(C(F)(F)F)cn3)CC2)c1,-16,30*,-7,-7,-1,6
O=[N+]([O-])c1ccc(C[n+]2cccc3c4ccccc4ccc32)cc1,0,1,-5,21,2,-16
O=[N+]([O-])c1ccc(S(=O)(=O)N2CCN(C3CCN(Cc4ccccc4)CC3)CC2)cc1,-20,12,-13,2,9,-10
CCCCOc1ccc(S(=O)(=O)NC(=O)C2(C)CCN2C(=O)c2c(C)noc2C)cc1 (stereo not drawn),3,-12,-4,4,0,-6
COc1ccc(CN2C(=O)C(CC(=O)NCCCCc3ccccc3)CC(C(=O)N(C)C)=C2C)cc1 (stereo not drawn),-17,-9,53*,17,-1,-8
COc1ccc(CNCCC(c2ccc(OC)cc2)c2ccccc2OC)cc1 (stereo not drawn),6,-2,-3,-1,1,4
C#Cc1ccc([C@@H]2C=C(C(=O)Nc3ccccc3)O[C@H](OCC)[C@H]2CCCO)cc1,0,0,-3,1,0,-15
CC1(c2ccc(OC(F)F)cc2)NC(=O)N(CC(=O)Nc2ccc(F)cc2)C1=O (stereo not drawn),6,5,29*,24,25*,3
O=C(C[n+]1cc(-c2ccc(F)cc2)n2c1CCC2)N1c2ccccc2Sc2ccccc21,-25,96*,-7,27,1,-12
Cc1nc2cc(Cl)c(Cl)cc2n1CCCO,5,-5,-7,17,1,-5
Cc1nc(C)c(C(=O)OCC(=O)Nc2cccc(C)c2C)s1,-3,8,0,-1,2,-7
COc1ncccc1-c1nnn(-c2ccc(F)cc2)n1,-7,11,-5,-25,-1,13
CN1CCC(OC2c3ccccc3CCc3ccccc32)CC1,-30,99*,-6,12,3,-11
CC(C)(C)c1ccc(C(=O)NCC(=O)N2CCC3(CC2)NCCc2[nH]cnc23)cc1,7,-8,-4,14,1,-8
CN1C[C@@H]2C(c3ccccc3)C3(c4ccccc4)CC2(C3)[C@H]1c1ccccc1 (stereo partly drawn),-36,78*,-14,19,0,-10
Cc1cc(C)n(C(=O)c2ccc([N+](=O)[O-])cc2Cl)n1,11,-16,-5,13,0,-3
CC(=O)c1c(C)nn(CC(=O)NC2CCCN(Cc3ccc(CC(C)C)cc3)C2)c1C (stereo not drawn),-24,47*,-5,-18,1,-2
COc1cccc(NC(=O)COC(=O)C2C3CC4OC(=O)C2C4C3)c1 (stereo not drawn),9,-9,-2,21,4,-10
CC(C)N1CCc2c(sc(NC(=S)NC(=O)c3ccccc3)c2C#N)C1,9,-12,-8,17,3,-5
COc1cc(C(=O)Nc2cccc(C)c2C)ccc1OCC(=O)N1CCOCC1,-4,6,-2,8,0,-6
